PubChem BioAssay (EPA / NIEHS)
Records with an inconclusive call do not appear. The source made the active and inactive calls. How the source made its calls, unless noted: active means hit-call score of the fitted dose curve at least 0.9, where 1 is the maximum; inconclusive means response in the unintended direction; inactive means score below 0.9.

Tests used:
[1] = TOX21_p53_BLA_p2_viability: Viability Assessment in the Tox21 HCT-116 p53 Agonism Beta-lactamase Assay, Phase 2 (AID 2283591);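 further: compound exposure lasted 16 h at 37 °C; actives lower the ATP signal meaning cytotoxicity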
Summary of the method: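 HCT116 p53-bla cells, 4000/well, dosed after 5 h plating (217-fold dilution of DMSO stocks) and incubated 16 h at 37C. Viability taken as cellular ATP by CellTiter-Glo luminescence after 30 min RT; signal loss marks cytotoxicity.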

[2] = molecular target: Cellular tumor antigen p53 (Homo sapiens) (UniProt P04637); test: TOX21_p53_BLA_p2_ratio: Tox21 HCT-116 p53 Agonism Beta-lactamase Assay, Ratio, Phase 2 (AID 2283592)
Summary of the method: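 Human colon HCT116 cells with an inducible p53 beta-lactamase reporter are exposed to test chemicals for 16 h at 37C. Reporter induction is read as the 460/530 nm emission ratio after CCF4-AM loading, normalized to DMSO.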

[3] = TOX21_p53_BLA_p3_viability: Viability Assessment in the Tox21 HCT-116 p53 Agonism Beta-lactamase Assay, Phase 3 (AID 2283593);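 further: cells exposed to compound for 16 h before reading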
Summary of the method: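 HCT116 cells, 4000/well, dosed 5 h after plating by pin transfer (217-fold dilution from DMSO stock) and incubated 16 h at 37C, 5% CO2. Viability read as ATP luminescence with CellTiter-Glo after 30 min at room temperature.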

[4] = molecular target: Cellular tumor antigen p53 (Homo sapiens) (UniProt P04637); test: TOX21_p53_BLA_p3_ratio: Tox21 HCT-116 p53 Agonism Beta-lactamase Assay, Ratio, Phase 3 (AID 2283596)
Summary of the method: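 HCT116 p53-bla cells (4000/well) given compound in DMSO (217-fold dilution) after 5 h, incubated 16 h at 37C. CCF4-AM substrate 2 h at room temperature; 460/530 nm emission ratio, gain fitted against DMSO.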

[5] = TOX21_p53_BLA_p4_viability: Viability Assessment in the Tox21 HCT-116 p53 Agonism Beta-lactamase Assay, Phase 4 (AID 2283597);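 further: hits lower the luminescence signal meaning cytotoxicity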
Summary of the method: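 Luminescent ATP readout (CellTiter-Glo, 30 min, room temperature) in the same wells as the p53 bla ratio. HCT116 cells were treated for 16 h at 37C with DMSO-dissolved compounds.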

[6] = molecular target: Cellular tumor antigen p53 (Homo sapiens) (UniProt P04637); test: TOX21_p53_BLA_p5_ratio: Tox21 HCT-116 p53 Agonism Beta-lactamase Assay, Ratio, Phase 5 (AID 2283599)
Summary of the method: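 HCT-116 p53-bla cells (4000/well) plated 5 h, dosed with compound (217-fold DMSO dilution) for 16 h at 37 C; CCF4-AM substrate 2 h at room temperature. Activity is the 460/530 nm emission ratio (405 nm excitation), fitted in gain-of-signal direction versus DMSO.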

[7] = molecular target: Cellular tumor antigen p53 (Homo sapiens) (UniProt P04637); test: TOX21_p53_BLA_p4_ratio: Tox21 HCT-116 p53 Agonism Beta-lactamase Assay, Ratio, Phase 4 (AID 2283601)
Summary of the method: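 HCT-116 p53 beta-lactamase reporter cells (4000/well) preincubated 5 h, then compound (217-fold dilution of DMSO stock) for 16 h at 37C. CCF4-AM substrate added 2 h at room temperature; 460/530 nm emission ratio fitted upward versus DMSO.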

[8] = TOX21_p53_BLA_p5_viability: Viability Assessment in the Tox21 HCT-116 p53 Agonism Beta-lactamase Assay, Phase 5 (AID 2283600)
Summary of the method: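 Seeded cells (4000/well) settle 5 h before compound addition. Plates then incubate 16 h at 37C, receive FRET substrate for 2 h, and finally CellTiter-Glo, with luminescence measured after a 30 min room-temperature incubation.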

[9] = CCTE_Deisenroth_AIME_96WELL_CTox_Active: Cytotoxicity Assessment (CTOX) in CCTE's 96-well Estrogen Receptor Transactivation Assay with AIME metabolic competence (metabolism positive), Deisenroth Lab (AID 2284028)
Summary of the method: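 Chemicals (0.002–200 uM) were first incubated 2 h with alginate-immobilized phenobarbital/beta-naphthoflavone-induced male rat liver S9; conditioned medium then went onto VM7Luc4E2 cells for 24 h, with viability read by protease-substrate fluorescence, fitted bidirectionally.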

[10] = CCTE_Shafer_MEA_dev_firing_rate_mean: CCTE's Neural Network Formation Assay for Mean Firing Rate, Shafer Lab (AID 2284031; active means hit-call score of the fitted dose curve at least 0.9, where 1 is the maximum; inactive means score below 0.9)
Summary of the method: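 Rat primary cortical neurons were seeded on multielectrode arrays and treated from plating through day 12, with redosing at each feed. Spontaneous spiking was recorded four times; mean firing rate AUC was fitted downward against DMSO.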

[11] = CCTE_Shafer_MEA_dev_active_electrodes_number: CCTE's Neural Network Formation Assay for Number of Active Electrodes, Shafer Lab (AID 2284040)
Summary of the method: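 Primary rat cortical neurons on 16-electrode MEA wells, exposed from day 0 through day 12 with compound renewed at DIV 5 and 9 feeds. Active electrodes (mean firing ≥5 spikes/min) counted at DIV 5, 7, 9, 12; trapezoidal AUC across days, loss-of-signal versus DMSO.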

[12] = CCTE_Shafer_MEA_dev_burst_rate: CCTE's Neural Network Formation Assay for Burst Rate, Shafer Lab (AID 2284042; active means hit-call score of the fitted dose curve at least 0.9, where 1 is the maximum; inactive means score below 0.9)
Summary of the method: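 Primary rat cortical neurons on PEI-coated 48-well MEA plates (laminin added with cells at plating) (16 electrodes/well), exposed from plating to day 12, dosing renewed at DIV 5 and 9. Burst rate averaged over active electrodes, recorded DIV 5, 7, 9, 12, summarized as AUC; loss versus DMSO.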

[13] = CCTE_Shafer_MEA_dev_bursting_electrodes_number: CCTE's Neural Network Formation Assay for Number of Bursting Electrodes, Shafer Lab (AID 2284043)
Summary of the method: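 Primary rat cortical neurons plated on 16-electrode MEA wells, exposed from day 0 with compound renewed at DIV 5 and 9. Electrodes bursting ≥1 burst per 2 min counted on days 5, 7, 9 and 12; trapezoidal AUC across days, fitted for loss versus DMSO.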

[14] = CCTE_Shafer_MEA_dev_burst_duration_mean: CCTE's Neural Network Formation Assay for Mean Burst Duration, Shafer Lab (AID 2284045; active means hit-call score of the fitted dose curve at least 0.9, where 1 is the maximum; inactive means score below 0.9)
Summary of the method: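 Primary rat cortical neurons on 48-well 16-electrode MEA plates, exposed from day 0 with renewal at DIV 5 and 9; spontaneous activity recorded on days 5, 7, 9, 12. Well-mean burst duration across bursting electrodes, collapsed as trapezoidal AUC; DMSO baseline.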

[15] = CCTE_Shafer_MEA_dev_inter_network_spike_interval_mean: CCTE's Neural Network Formation Assay for Mean Inter-network Spike Interval, Shafer Lab (AID 2284047; active means hit-call score of the fitted dose curve at least 0.9, where 1 is the maximum; inactive means score below 0.9)
Summary of the method: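 Primary rat cortical neurons on 16-electrode MEA wells, exposed from plating day 0 through DIV 12, compound renewed at DIV 5 and 9 media changes. Mean interval between network-spike peaks recorded DIV 5, 7, 9, 12; collapsed as trapezoidal AUC, fitted downward versus DMSO.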

[16] = CCTE_Shafer_MEA_dev_network_spike_number: CCTE's Neural Network Formation Assay for Number of Network Spikes, Shafer Lab (AID 2284048; active means hit-call score of the fitted dose curve at least 0.9, where 1 is the maximum; inactive means score below 0.9)
Summary of the method: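 Primary rat cortical neurons on PEI/laminin 48-well MEA plates, dosed from plating day 0 for 12 days, renewed at DIV 5 and 9. Network spike counts recorded DIV 5, 7, 9, 12, collapsed as trapezoidal AUC; DMSO baseline.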

[17] = CCTE_Shafer_MEA_dev_network_spike_peak: CCTE's Neural Network Formation Assay for Mean Number of Electrodes in Network Spike, Shafer Lab (AID 2284049; active means hit-call score of the fitted dose curve at least 0.9, where 1 is the maximum; inactive means score below 0.9)
Summary of the method: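 Network-spike peak electrode count from recordings on days 5, 7, 9 and 12 was combined as trapezoidal area under the curve. Rat cortical cultures were treated continuously from plating, with compound renewed at each feed (DIV 5, 9); fits versus DMSO.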

[18] = CCTE_Shafer_MEA_dev_spike_duration_mean: CCTE's Neural Network Formation Assay for Mean Spike Duration, Shafer Lab (AID 2284051; active means hit-call score of the fitted dose curve at least 0.9, where 1 is the maximum; inactive means score below 0.9;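 further: mean network spike duration pooled as area under curve over DIV 5 to 12 recordings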)
Summary of the method: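 Primary rat cortical neurons on 16-electrode MEA wells (PEI-coated, laminin in plating drop), exposed from plating through DIV 12 with compound renewed at DIV 5 and 9. Mean network-spike duration recorded DIV 5, 7, 9, 12; trapezoidal AUC across days, DMSO baseline.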

[19] = CCTE_Shafer_MEA_dev_network_spike_duration_std: CCTE's Neural Network Formation Assay for Standard Deviation of Network Spike Duration, Shafer Lab (AID 2284052; active means hit-call score of the fitted dose curve at least 0.9, where 1 is the maximum; inactive means score below 0.9;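 further: area under curve of spike duration SD across recording days 5 to 12; hits are decreases in network spike duration SD versus DMSO vehicle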)
Summary of the method: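 Primary rat cortical neurons on PEI-coated 16-electrode MEA wells, exposed from plating day 0 through day 12 with compound renewed at DIV 5 and 9. Network spike duration SD recorded on days 5, 7, 9, 12, collapsed as trapezoidal AUC; loss-of-signal fit versus DMSO.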

[20] = CCTE_Shafer_MEA_dev_per_network_spike_spike_number_mean: CCTE's Neural Network Formation Assay for Mean Number of Spikes in a Network Spike, Shafer Lab (AID 2284053; active means hit-call score of the fitted dose curve at least 0.9, where 1 is the maximum; inactive means score below 0.9)
Summary of the method: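 Primary rat cortical neurons on 48-well, 16-electrode MEA plates were exposed from plating to DIV 12, with dosing renewed on DIV 5 and 9. Spikes per network spike (0.05 s peak window) were recorded on DIV 5, 7, 9 and 12 and collapsed as trapezoidal AUC versus DMSO.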

[21] = CCTE_Shafer_MEA_dev_per_network_spike_spike_percent: CCTE's Neural Network Formation Assay for Percent of Spikes in a Network Spike, Shafer Lab (AID 2284054; active means hit-call score of the fitted dose curve at least 0.9, where 1 is the maximum; inactive means score below 0.9)
Summary of the method: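 Rat primary cortical neurons were grown on 48-well MEA plates (16 electrodes/well), exposed from plating day 0 through day 12, with treatment renewed on DIV 5 and 9. Percent of spikes within 0.05 s network-spike peaks was measured, summarised as AUC across days 5, 7, 9, 12.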

[22] = CCTE_Shafer_MEA_dev_LDH: CCTE's Lactate Dehydrogenase Assay for Cytotoxicity in the Neural Network Formation Assay, Shafer Lab (AID 2284068);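 further: exposure for twelve days from plating with re-dosing on DIV 5 and 9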
Summary of the method: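 Primary rat cortical neurons were plated on PEI/laminin MEA plates and exposed from day 0 for twelve days, with compound renewed at DIV 5 and 9. Cytotoxicity was determined by spectrophotometric LDH assay relative to DMSO.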

[23] = CCTE_Shafer_MEA_dev_mutual_information_norm: CCTE's Neural Network Formation Assay for Mutual Information Normalization, Shafer Lab (AID 2284091; active means hit-call score of the fitted dose curve at least 0.9, where 1 is the maximum; inactive means score below 0.9)
Summary of the method: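 Primary rat cortical neurons on PEI-coated 48-well MEA plates, 1.5 x 10^5 cells/well, exposed from day 0 through day 12 with re-dosing at DIV 5 and 9. Mutual information between electrodes recorded days 5, 7, 9, 12; trapezoidal AUC, loss-of-signal fit versus DMSO.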

[24] = CCTE_Shafer_MEA_dev_correlation_coefficient_mean: CCTE's Neural Network Formation Assay for Mean Correlation Coefficient, Shafer Lab (AID 2284093; active means hit-call score of the fitted dose curve at least 0.9, where 1 is the maximum; inactive means score below 0.9)
Summary of the method: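 Spontaneous activity recorded on days 5, 7, 9 and 12 post-plating; pairwise spike correlations are averaged across active electrodes and collapsed to an area-under-curve. Rat cortical cultures are dosed from plating through 12 days, with compound renewed at media changes.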

Measured: AC50

Chain of Cellular tumor antigen p53 (Homo sapiens) (P04637 whole entry, looked up): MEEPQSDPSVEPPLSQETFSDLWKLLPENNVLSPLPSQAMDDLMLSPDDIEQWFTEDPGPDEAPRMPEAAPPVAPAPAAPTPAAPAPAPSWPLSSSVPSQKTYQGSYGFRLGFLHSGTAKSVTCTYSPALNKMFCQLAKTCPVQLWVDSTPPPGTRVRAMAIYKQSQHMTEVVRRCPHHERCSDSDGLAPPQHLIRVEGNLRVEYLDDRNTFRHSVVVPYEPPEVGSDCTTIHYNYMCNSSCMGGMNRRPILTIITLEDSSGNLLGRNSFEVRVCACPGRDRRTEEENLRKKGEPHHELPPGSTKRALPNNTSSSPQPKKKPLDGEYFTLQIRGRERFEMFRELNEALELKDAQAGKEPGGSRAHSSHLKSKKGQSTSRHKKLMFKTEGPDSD

Nc1ccccc1C(=O)OCC=Cc1ccccc1
inactive: [2] | [3] | [4] | [5] | [6] | [7]
active: [1] 66300 nM

c1ccc2c(c1)cc1ccc3cccc4ccc2c1c34
active: [2] 2050 nM | [4] 4140 nM | [6] 1560 nM | [7] 2390 nM
inactive: [1] | [3] | [5] | [8] | [9] | [10] | [11] | [12] | [13] | [14] | [15] | [16] | [17] | [18] | [19] | [20] | [21] | [22] | [23] | [24]

Oc1ccc2[nH]cc(CCCCN3CC=C(c4ccccc4)CC3)c2c1
inactive: [1] | [2] | [3] | [4] | [5] | [6] | [8] | [7]
